High-throughput results deposited in PubChem BioAssay by National Center for Advancing Translational Sciences (NCATS).
Sampled rows, rich in hits. Any-hit rate of the full collection: about 9%.
HP1b chromo inh = HP1-beta chromodomain-methylated histone interaction inhibition; AID 540317; P83916; AlphaScreen HP1-beta / biotin-H3K9me3 peptide binding; actives 0.56% (n = 390,000); Potency, µM (titrated, usually from 114 µM), usual class: inhibitors; also: nearly all actives have a fitted effect of over 70% in size
Target sequence (P83916 whole entry, looked up): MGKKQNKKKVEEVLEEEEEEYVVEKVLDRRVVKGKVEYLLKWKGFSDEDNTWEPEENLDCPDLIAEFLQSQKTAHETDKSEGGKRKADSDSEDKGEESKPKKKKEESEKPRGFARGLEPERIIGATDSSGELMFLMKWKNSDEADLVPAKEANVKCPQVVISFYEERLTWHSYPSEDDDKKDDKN
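AlphaScreen: HP1-beta (50 nM) preformed 30 min with biotin-H3(1-18)K9me3 peptide (50 nM) in PBS pH 7.4, 0.01% Tween-20. Compound added for 30 min at RT, then streptavidin donor/nickel chelate acceptor beads (10 ug/mL) for 30 min.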
ALOX12 inh = inhibitors of human 12S-lipoxygenase ALOX12; P18054; purified 12hLO, xylenol orange hydroperoxide absorbance; Potency, µM (top dose mostly 108 µM), hits mostly inhibitors; actives 1.1% (n = 580,000); AID 1671190
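Hydroperoxide product was detected by ferrous iron/xylenol orange as the 573 to 405 nm absorbance ratio. Arachidonic acid at 40 uM (final) was turned over for 30 min at room temperature by 150 nM human 12hLO, pH 7.0 Hepes buffer, after 15 min compound preincubation.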
PLK1 PBD block = inhibitors of human PLK1 polo-box domain binding; Plk1 PBD binding of FITC phosphopeptide, fluorescence polarization; Potency, µM, actives largely listed as inhibitors; actives 2.8% (n = 360,000); AID 720504; also: series mostly up to about 57 µM; nearly all actives have a fitted effect of over 65% in size
JMJD2A Tudor = JMJD2A Tudor domain (human) inhibition; Potency, µM (highest dose often 114 µM), actives largely listed as inhibitors; AID 504339; actives 4.4% (n = 390,000); AlphaScreen JMJD2A-Tudor / H3K4me3 peptide binding; also: nearly all actives have a fitted effect of over 50% in size
G9a inh = inhibitors of human histone lysine methyltransferase G9a; actives 8.8% (n = 350,000); Potency, µM (series often up to 102 µM), most hits filed as inhibitors; Q96KQ7; AID 504332; G9a H3K9 monomethylation, AlphaScreen, 2 h; also: nearly all actives have a fitted effect of over 75% in size
Target sequence (Q96KQ7 913-1193 limits assumed): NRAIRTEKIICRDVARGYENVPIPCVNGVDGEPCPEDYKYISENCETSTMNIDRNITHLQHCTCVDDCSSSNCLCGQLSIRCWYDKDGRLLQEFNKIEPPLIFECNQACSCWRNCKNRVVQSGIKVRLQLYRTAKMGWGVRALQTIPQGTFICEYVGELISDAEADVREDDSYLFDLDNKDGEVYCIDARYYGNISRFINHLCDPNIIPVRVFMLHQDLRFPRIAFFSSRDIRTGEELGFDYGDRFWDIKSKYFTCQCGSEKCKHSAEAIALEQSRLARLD
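Signal arises when biotinylated H3K9 peptide, once monomethylated, bridges streptavidin donor and antibody-captured acceptor beads. Enzyme at 20 nM was preincubated 15 min with test compounds; peptide 500 nM and SAM 20 uM then reacted for 2 h.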
BAZ2B inh = BAZ2B (human) inhibition | Q9UIF8 | AlphaScreen BAZ2B-H3K14Ac peptide displacement | Potency, µM (doses to about 114 µM), usual class: inhibitors | actives 4.4% (n = 360,000); also: nearly all actives have a fitted effect of over 60% in size
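Multi-concentration screen (max 110 uM) measuring displacement of acetylated histone H3 peptide from BAZ2B by AlphaScreen, using 50 nM protein, 50 nM peptide and 10 ug/mL streptavidin donor plus Ni-chelate acceptor beads.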
Large screens that a line does not name were inactive. Calls follow the shape of the dose curve; as a rule, active = well fitted curve in the direction sought with a large enough effect; inconclusive = small, poorly fitted or top-dose-only effect, or another doubt; inactive = no such curve, though single readings can be large; an effect the other way counts as inactive or inconclusive.

CC(=NNc1nc2ccccc2o1)c1cc2ccccc2cn1	ALOX12 inh inconclusive, JMJD2A Tudor 10µM (no result: G9a inh, BAZ2B inh)
COc1ccccc1NC(=O)C1=C(C)NC(=O)NC1c1ccccc1[N+](=O)[O-] (centres undefined)	G9a inh 13µM (no result: BAZ2B inh)
C#CCNC(=O)C[C@@H]1C[C@@]2(C(=O)OCC)CCCC=C2N(Cc2ccccc2)C1=O	none (no result: HP1b chromo inh, JMJD2A Tudor, G9a inh, BAZ2B inh)
O=C(O)C(c1ccccc1)C(c1ccccc1)c1ccccc1 (centres undefined)	BAZ2B inh 50µM
CCOc1ccc(C2/C(=C(\O)c3c(C)[nH]c(C(=O)OC)c3C)C(=O)C(=O)N2CCN(C)C)cc1 (centres undefined)	PLK1 PBD block inconclusive, JMJD2A Tudor 35.5µM, G9a inh 44.7µM
NCCCCCc1nnc(SCC(=O)c2ccc(Cl)cc2)o1	G9a inh 50.1µM
Nc1ccccc1C(=O)/C=C/c1ccc2c(c1)OCO2	HP1b chromo inh inconclusive, JMJD2A Tudor 45µM, G9a inh 40µM, BAZ2B inh 14µM
O=C(NCCc1cccc(C(F)(F)F)c1)C1CCC(=O)N(C2CC2)C1 (centres undefined)	ALOX12 inh inconclusive
CCN1CCN(C(=O)c2ccc(Cl)c(S(=O)(=O)N(C)c3ccccc3)c2)CC1	G9a inh 18µM
O=C(Cc1cccn1-c1ccc(F)cc1)NCCN1CCc2ccccc2C1	none (no result: HP1b chromo inh, PLK1 PBD block, JMJD2A Tudor, G9a inh, BAZ2B inh)
CN(C(=O)CSc1cn(CC(=O)N2CCOCC2)c2ccccc12)c1ccccc1	ALOX12 inh inconclusive, PLK1 PBD block 12µM
CN(C)c1cc(N/N=C/c2ccccc2C(F)(F)F)nc(N(C)C)n1	none
COc1cc(/C=N/N=C2/C(=O)Nc3ccccc32)ccc1O	JMJD2A Tudor inconclusive, G9a inh inconclusive, BAZ2B inh inconclusive
O=C(CSc1ncn[nH]1)NCc1ccc(Cl)cc1	none
COc1ccc(N2CC(C(=O)Nc3nnc(SCC(=O)c4ccccc4)s3)CC2=O)cc1 (centres undefined)	G9a inh 13µM
S=C(NCc1ccccc1)N/N=C/c1c2ccccc2c(Cl)c2ccccc12	ALOX12 inh 18µM (no result: HP1b chromo inh, PLK1 PBD block, JMJD2A Tudor, G9a inh, BAZ2B inh)
O=C(N/N=C/c1cc([N+](=O)[O-])cc(Br)c1O)C12CC3CCC(CC(C3)C1)C2	none
COc1ccc(-c2noc(COc3ccc(C)cc3C)n2)cc1OC	none (no result: PLK1 PBD block)
COc1cccc(C(=O)C2CCCN(Cc3cccc(-n4nc(C)cc4C)c3)C2)c1 (centres undefined)	none
Cc1cc(C(=O)CSc2nc3ccccc3c(=O)[nH]2)c(C)n1C	G9a inh inconclusive
COc1ccc(OC)c(S(=O)(=O)NCCO)c1	none
O=C(Oc1cc(=O)oc2c1c(=O)n1c3c(cccc23)CC1)c1ccccc1	ALOX12 inh inconclusive, PLK1 PBD block inconclusive, JMJD2A Tudor inconclusive, BAZ2B inh 50µM (no result: G9a inh)
CC(O)CNCc1ccc(Cl)cc1Cl (centres undefined)	none (no result: G9a inh)
O=C(O)CN1C(=O)/C(=C\c2cc(Br)ccc2OCc2ccccc2Cl)SC1=S	ALOX12 inh inconclusive, PLK1 PBD block 17µM, JMJD2A Tudor inconclusive, G9a inh 14µM, BAZ2B inh 45µM
CCC1(C)Cc2ccccc2-c2c1c(=O)n(-c1ccc(C)cc1)c1nnnn21 (centres undefined)	G9a inh 50.1µM
CC(=O)c1ccc(Sc2ccccc2N)c([N+](=O)[O-])c1	JMJD2A Tudor inconclusive, G9a inh 45µM, BAZ2B inh inconclusive
COc1ccc(-c2cc(-c3ccc4cn[nH]c4c3)cn3cncc23)cc1	ALOX12 inh 8.91µM (no result: HP1b chromo inh, PLK1 PBD block, JMJD2A Tudor, G9a inh, BAZ2B inh)
CCCc1cc2c(-c3ccccc3)cc(=O)oc2cc1OCc1ccc(C(=O)O)o1	HP1b chromo inh inconclusive, ALOX12 inh inconclusive, PLK1 PBD block 24µM, G9a inh 45µM, BAZ2B inh inconclusive
CCOC(=O)c1c(S(=O)(=O)N2CCCC(C(=O)Nc3cccc(C)n3)C2)c(C)n(C)c1C (centres undefined)	none
CC(C)N(Cc1ccccc1)C(=O)COC(=O)C1CCCCC1	none (no result: G9a inh, BAZ2B inh)
COc1ccccc1CN(C)C1CCCc2ccccc21 (centres undefined)	none (no result: HP1b chromo inh, PLK1 PBD block, JMJD2A Tudor, G9a inh, BAZ2B inh)
O=C(CSc1nnnn1C1CCCCC1)Nc1ccc2c(c1)OCO2	none
